Measured values from the supplement of paper PMC5940239.
A number with no mark means an inactive call.

test system: Madurella mycetomatis MM55; assay: percent growth relative to solvent control; higher = less inhibition, active = 20 or less; details: 100 µM; 7 days

SMILES | percent growth
O=C(NC1CC1)c1ccc(N2CCC(Cc3ccccc3)CC2)nc1 | 104%
CC[C@@H]([C@H](C)O)n1ncn(-c2ccc(N3CCN(c4ccc(OC[C@@H]5CO[C@@](Cn6cncn6)(c6ccc(F)cc6F)C5)cc4)CC3)cc2)c1=O | 0.417% (active)
Cc1cc(OCC(=O)Nc2ccc(C(C)C)cc2)n(C)c(=O)c1C#N | 96%
Cc1ccc(NC(=O)c2cc(S(=O)(=O)NC(C)(C)C)ccc2C)nc1 | 78.4%
CS(=O)(=O)N1CCC(Cn2nc(Cc3cccc4ccccc34)c3c(N)ncnc32)CC1 | 92.8%
COc1ccc(-c2cncc3ccc(C(=O)NCCCn4ccnc4)nc23)cc1 | 109%
NC(=O)c1cc(Br)ccc1OCCOc1ccccc1 | 92.8%
CNC(=O)C1Cc2c([nH]c3cc(Cl)ccc23)C2(CCN(CCc3ccccc3)CC2)N1 (centres undefined) | 70%
CC1CS(=O)(=O)CCN1/N=C/c1ccc([N+](=O)[O-])o1 (centres undefined) | 96.8%
CC(=O)N1CCN(c2ccc(Oc3ccc(Cl)cc3O)cc2)CC1 | 102%
CC(C)(CN)c1nc(-c2ccc(Cl)c(O)c2)c(-c2ccnc(N)n2)[nH]1 | 88.2%
O=C(NCCN1CCCC1)c1cc(NCCCCN2CCC(F)(F)CC2)nc2ccc(Cl)cc12 | 61.8%
N=C(N)c1ccc(OCCCCCOc2ccc(C(=N)N)cc2)cc1 | 48.7%
CC(=O)NCC1CN(c2ccc(-c3ccc(CNCc4cn[nH]n4)cc3)c(F)c2)C(=O)O1 (centres undefined) | 125%
CC(=O)N(CCN(C(=O)c1ccc(F)cc1)c1ccccc1)c1ccccc1 | 48.9%
FC(F)(F)c1cnc(Sc2nnc(-c3ccncc3)o2)c(Cl)c1 | 82.4%
c1cc(C2=NCCN2)cc(-c2cc(-c3ccc(C4=NCCN4)cc3)no2)c1 | 73.8%
Clc1cccc(CO[C@H]2CCc3ccccc3[C@@H]2n2ccnn2)c1 | 64.8%
CS(=O)(=O)Cc1nc2ccccc2oc1=O | 87.9%
CCS(=O)(=O)N(Cc1ccco1)Cc1cc2ccc(C)cc2nc1O | 85%
Cc1cc(Nc2ccc(C(F)(F)F)cc2)n2ccnc2n1 | 77.4%
C[C@]1(O)C[C@@H](c2nc(-c3ccc4ccc(-c5ccccc5)nc4c3)c3c(N)nccn32)C1 | 133%
CCc1ccc([C@@H]2C[C@H](C(F)(F)F)n3ncc(C(=O)NCc4ccc(OC)cc4)c3N2)cc1 | 60.8%
CCCn1c(CNc2ccccc2O)nc2ccccc21 | 91.1%
